# Measured values reported in publication PMC4336329 (PLoS ONE, 2015).
# The campaign covered roughly 310,000 compounds. About 2,200 (0.71%) showed an effect of 50% or more. Effects have a minus sign here. Many of the other results were omitted from the sample, so strong results are more common in it than they were.
# Target: human ether-à-go-go-related gene (hERG) potassium channel (human, UniProt Q12809)
# Assay: primary screen, population patch clamp on CHO cells stably expressing hERG; higher = less effect of the substance
# Sequence of human ether-à-go-go-related gene (hERG) potassium channel (Q12809 whole entry, looked up): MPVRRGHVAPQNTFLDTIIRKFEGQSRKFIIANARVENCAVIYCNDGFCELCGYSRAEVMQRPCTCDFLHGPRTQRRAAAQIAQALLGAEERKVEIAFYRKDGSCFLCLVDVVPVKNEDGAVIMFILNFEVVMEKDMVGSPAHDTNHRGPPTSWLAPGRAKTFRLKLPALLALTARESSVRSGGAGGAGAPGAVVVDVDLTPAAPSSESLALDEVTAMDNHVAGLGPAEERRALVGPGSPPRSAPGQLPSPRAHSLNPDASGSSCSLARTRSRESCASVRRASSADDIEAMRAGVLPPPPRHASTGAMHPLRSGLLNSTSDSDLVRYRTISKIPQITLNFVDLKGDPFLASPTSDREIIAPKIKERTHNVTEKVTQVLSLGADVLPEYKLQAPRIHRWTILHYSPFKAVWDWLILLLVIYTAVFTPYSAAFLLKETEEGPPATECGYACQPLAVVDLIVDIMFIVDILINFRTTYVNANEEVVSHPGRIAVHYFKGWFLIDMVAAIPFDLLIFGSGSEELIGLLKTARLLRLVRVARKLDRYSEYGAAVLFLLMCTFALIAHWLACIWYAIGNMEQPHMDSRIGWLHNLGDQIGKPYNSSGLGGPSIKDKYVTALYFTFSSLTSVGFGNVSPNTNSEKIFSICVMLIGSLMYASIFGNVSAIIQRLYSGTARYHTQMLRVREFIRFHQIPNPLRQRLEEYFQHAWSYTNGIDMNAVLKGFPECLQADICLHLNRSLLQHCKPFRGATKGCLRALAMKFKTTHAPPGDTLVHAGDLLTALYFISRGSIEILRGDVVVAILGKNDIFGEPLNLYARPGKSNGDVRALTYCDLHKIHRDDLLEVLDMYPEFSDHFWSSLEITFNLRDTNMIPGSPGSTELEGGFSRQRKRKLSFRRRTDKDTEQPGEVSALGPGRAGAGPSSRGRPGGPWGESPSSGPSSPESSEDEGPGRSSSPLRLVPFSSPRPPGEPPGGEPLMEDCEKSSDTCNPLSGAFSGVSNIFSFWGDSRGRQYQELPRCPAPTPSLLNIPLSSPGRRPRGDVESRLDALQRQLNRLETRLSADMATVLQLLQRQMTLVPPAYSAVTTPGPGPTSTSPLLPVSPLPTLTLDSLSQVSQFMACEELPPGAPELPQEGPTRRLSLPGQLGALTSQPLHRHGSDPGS
row,SMILES,"hERG current change (%, negative = inhibition) at 1uM [%]"
1,COc1ccc(S(=O)(=O)N2CCN(Cc3ccc(Cl)cc3)CC2)cc1,-4.05
2,CC(=O)Nc1sc2c(c1C#N)CCC(C)C2 (centres unmarked),11.7
3,CCOC(=O)N1CCN(CC(=O)Nc2ccc(F)c(F)c2)CC1,8.59
4,O=C1OC(c2ccc(Cl)cc2)/C(=C(/O)c2ccccc2)C1=O (centres unmarked),2.03
5,NS(=O)(=O)c1ccc(CCNc2nc(CN3CCCCC3)nc3sc4c(c23)CCC4)cc1,-53
6,CC(C)(C)C(=O)NC1CCN(S(=O)(=O)c2ccccc2F)CC1,7.45
7,CN1CCN(C(=O)/C(=C\c2cccs2)NC(=O)c2ccccc2)CC1,-78.3
8,O=C(CN1CCN(C/C=C/c2ccccc2)CC1)Nc1ccccc1C(=O)NC1CC1,-88.8
9,COc1cccc(CNC(=O)CCC2CCCN(c3cc(C)nc(N4CCCC4)n3)C2)c1 (centres unmarked),-74
10,CCCCOc1ccc(C(O)(CCC)CCN2CCOCC2)cc1 (centres unmarked),-11
11,C=C(C)C1CC=C(C)/C(=N/NC(=O)CCC(=O)Nc2ccccc2Cl)C1 (centres unmarked),6.51
12,CCN1/C(=C(\O)c2ccccc2)C(=O)c2ccccc2S1(=O)=O,13.6
13,CC(C)CCn1c(SCCN2CCOCC2)nc2c1c(=O)[nH]c(=O)n2C,1.89
14,CCCCn1c(CCNC(=O)c2ccco2)nc2ccccc21,7.54
15,COc1ccc(CN2CCCC(C(=O)c3ccc(Cl)cc3)C2)c(OC)c1 (centres unmarked),-53.6
16,CN1/C(=C\C=N\O)C(C)(C)c2ccccc21,14.7
17,COc1ccc(CC(=O)NNS(=O)(=O)c2ccc([N+](=O)[O-])cc2)cc1OC,16
18,CC(=O)c1ccc(N2CCCCCC2)c(F)c1,0.156
19,COc1cccc(CCc2nnc(N)s2)c1,13.2
20,Cc1ccc(C(=O)C2CCN(CC(=O)NCc3ccc(F)cc3)CC2)cc1,-17.5
21,Cc1c(Cl)c([N+](=O)[O-])nn1CCCC(=O)Nc1cc(Cl)ccc1Cl,-10.9
22,COc1c(C)cc(S(=O)(=O)NCc2ccccn2)c(C)c1C,9.43

row,SMILES,"hERG current change (%, negative = inhibition) at 1uM [%]"
1,Cc1ccc(/C=C2/SC(=Nc3ccc(F)cc3)NC2=O)s1,13
2,CCOc1ccc(NC(=O)CN2CCN(C3c4ccccc4-c4ccccc43)CC2)cc1,-25.5
3,O=C(N/C(=C\c1ccccc1)C(=O)N1CCOCC1)c1cccc(Br)c1,18.8
4,Br.CCCCCCCCCn1c2c(c(=N)c3c1CCC3)CCC2,-65.5
5,C/C=C(\C)C(=O)NCCN1C2=NC[C@H](C)N2C[C@@H]1Cc1ccc(OC)cc1,7.75
6,O=[N+]([O-])c1ccc(S(=O)(=O)NCCN2CCOCC2)cc1,12.6
7,CCN1CCc2c(C#N)c(N3CCCCC3)nc(N3CCOCC3)c2C1,12.1
8,O=C(CCCc1ccccc1)Nc1ccnn1C1CCN(Cc2ccccc2)CC1,-18.8
9,COc1cccc(C(=O)C2CCCN(Cc3cccn3-c3ccccn3)C2)c1 (centres unmarked),-84
10,COc1cccc(/C=C/C(=O)OCC(=O)NC2CC2)c1,10.5
11,COc1cc(NC(=O)C2CC(=O)N(Cc3ccco3)C2)cc(OC)c1 (centres unmarked),2.39
12,CCOC(=O)C1(Cc2ccccc2)CCN(Cc2nccn2CC)CC1,8.81
13,CCOc1nc(-c2ccccc2)ccc1-c1noc(-c2cccnc2)n1,7.07
14,Cc1ccc(CSc2nc3ccccc3c(=O)n2CCCC(=O)NCc2ccco2)cc1,1.62
15,Brc1ccc(C=Nc2ccc(Nc3ccccc3)cc2)s1,14.7
16,Cc1ccc(C(=O)OCC(=O)Nc2ccc(S(N)(=O)=O)cc2)c(O)c1,7.79
17,Brc1ccc(CN2CCN(Cc3c[nH]c4ccccc34)CC2)cc1.O=C(O)C(=O)O,-22
18,O=C(CN1CCCC1)Nc1ccccc1C(=O)c1ccccc1,10.5
19,CC(C)(C)OC(=O)N[C@@H](Cc1ccccc1)c1nnc(S(=O)(=O)Cc2ccccc2)o1,5.19
20,CCOc1ccccc1OCC(=O)OCC(=O)c1c(N)n(CC(C)C)c(=O)n(C)c1=O,-9.86
21,CCOC(=O)c1c(NC(=S)Nc2ccc(Cl)cc2)sc2c1CCN(C)C2,-57.4
22,CCN(CC)S(=O)(=O)c1ccc(C2CNC(=O)C2)cc1 (centres unmarked),-53.8

row,SMILES,"hERG current change (%, negative = inhibition) at 1uM [%]"
1,COc1ccccc1N1CCN(C(=O)CSc2nnc3c4ccccc4nc(Cc4ccccc4)n23)CC1,-1.26
2,CC1CCN(S(=O)(=O)c2ccc3c(c2)c(=O)c(C(=O)NC2CCCC2)cn3C)CC1,9.59
3,CN1CCN(CCc2nc3cc(NC(=O)COc4ccc(Cl)cc4)ccc3n2C)CC1,-7.52
4,COc1ccc(NC(=O)CSc2nc3c(sc4ccccc43)c(=O)n2CCCN2CCCC2)cc1,-1.35
5,O=C(CC1SC(=Nc2ccccc2F)N(CCN2CCOCC2)C1=O)Nc1ccc(F)cc1F (centres unmarked),1.58
6,CN(Cc1ccccc1)C(=O)CN1C(=O)NC(C)(c2ccc(Cl)cc2)C1=O (centres unmarked),12.8
7,COc1ccc(C(=O)NC2CC3CCCC(C2)N3CC(C)C)cc1OC (centres unmarked),8.35
8,Nc1nc(Br)c2ccccc2c1-c1ccccc1,9.58
9,CC1(c2ccc(OC(F)F)cc2)NC(=O)N(CC(=O)Nc2ccc(OC(F)F)cc2)C1=O (centres unmarked),-100
10,O=C(c1cccc([N+](=O)[O-])c1)N1CCN(C/C=C/c2ccccc2)CC1,-21
11,COc1ccc(C(=O)Nc2ccnn2C2CCN(CCC(C)c3ccc(C)o3)CC2)cc1 (centres unmarked),-18
12,CCCCCCCN1C2=NCCN2c2ccccc21.Cl,-60.7
13,COc1ccc(-c2csc(N(CCCN(C)C)C(=O)c3cccs3)n2)cc1.Cl,-51.6
14,COc1ccc(NC(=S)N(CCCN2CCC(C)CC2)Cc2cccs2)cc1,-47.5
15,Cc1cc2nc3ccc(N(C)C)cc3nc2cc1N,13.3
16,CCOc1ccc(OCCNC2CCCC2)cc1,2.09
17,CC(C)N1CCN(Cc2cccn2-c2nccs2)CC1CCO (centres unmarked),11.5
18,CC(=O)c1cccc(NC(=O)C(NC(C)C)c2ccccc2)c1 (centres unmarked),10
19,O=C(CN1CCN(C(=O)C2CC2)CC1)Nc1cc(C(F)(F)F)cc(C(F)(F)F)c1,-5.9
20,O=C(N/C(=C\c1ccc([N+](=O)[O-])cc1)C(=O)N1CCCCC1)c1ccccc1,-73.2
21,Cc1cc(N2CCN(S(=O)(=O)c3ccc(Cl)cc3)CC2)c2ccccc2n1,-80.8
22,COc1ccccc1/C=C1\SC(=O)N(CCC(=O)N2CCCCC2CCO)C1=O (centres unmarked),14.7

row,SMILES,"hERG current change (%, negative = inhibition) at 1uM [%]"
1,CN1N=C(C(=O)NC2CCCc3c2cnn3-c2ccc(F)cc2F)CCC1=O (centres unmarked),6.91
2,CCN(CC)CCOC(=O)C(Cc1cccc2ccccc12)CC1CCCO1.O=C(O)C(=O)O (centres unmarked),-20.2
3,O=C(CN(c1ccc([N+](=O)[O-])cc1)S(=O)(=O)c1ccccc1)N1CCCCC1,-0.85
4,Cc1cccn2c(=O)c3cc(S(=O)(=O)c4ccccc4)c(=N)n(Cc4cccnc4)c3nc12,-3.7
5,CCOC(=O)c1ccc(CSc2nnc(N)s2)cc1,5.39
6,O=C(Nc1nc(-c2nc3ccccc3s2)cs1)C1COc2ccccc2O1 (centres unmarked),13.3
7,Cc1ccc2nc3nc(NCC4CCCO4)c(C(=O)NC4CCCC4)cc3c(=O)n2c1 (centres unmarked),-83.8
8,CCCCn1c(N)c(N(CC(C)C)C(=O)C2CCN(S(=O)(=O)c3ccc(C)cc3C)CC2)c(=O)[nH]c1=O,2.62
9,N#C/C(=C/c1ccc(-c2ccc(C(=O)O)c(Cl)c2)o1)C(=O)NCC1CCCO1 (centres unmarked),10.3
10,CCN1CCN(c2ccc(S(=O)(=O)N3CCCCC3)cc2NC(=O)c2ccc(F)cc2)CC1,-16.7
11,COc1cc(CN2CCN(c3ccccc3C)CC2)cc([N+](=O)[O-])c1O,7.17
12,CCOc1ccc(CCNC(=O)c2cc3sccc3n2CC)cc1OCC,14.1
13,COc1ccc(-c2nnnn2C(C)C)cc1,11.1
14,O=C(CC1Sc2ccccc2NC1=O)NNC(=O)Nc1ccc(Cl)cc1 (centres unmarked),9.26
15,O=C(C1CCCN(S(=O)(=O)c2cccc3cccnc23)C1)N1CCN(c2ccccc2F)CC1 (centres unmarked),-27.5
16,O=C(CSc1nnc(-c2ccncc2)o1)Nc1nncs1,15.3
17,CCOC(=O)CSc1nc2ccccc2c(=O)n1CC,-1.18
18,CC1=NN(C(C#N)c2ccccc2C)C(c2ccccc2)C1 (centres unmarked),9.72
19,CCn1c2ccc(F)cc2c2nc3ccccc3nc21,10.2
20,CCOC(=O)CN1CCC(c2cc(-c3ccc(Cl)cc3)n[nH]2)CC1,22.3
